A selection: hits, their analogues and other compounds. The true share with any hit is near 6.1%.
DRD3 agonist: qHTS of D3 Dopamine Receptor Agonist: qHTS; D3R DiscoveRx beta-arrestin cells, luminescence, 90 min; hit rate 0.58% among 410,000; AID 652048, 2013; max activation, %; D(3) dopamine receptor (Homo sapiens), P35462; in the data active means max activation above about 30%; further: 0% is about no effect
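Agonist mode: compounds and dopamine controls were applied to plated cells for 90 min at 37 degrees C after an overnight attachment at 1500 cells/well. Luminescent read-out followed 30 - 60 minutes at room temperature with DiscoveRx detection reagent.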
D3 antag: qHTS of D3 Dopamine Receptor Antagonist: qHTS | D(3) dopamine receptor (Homo sapiens), P35462 | D3R cells, DiscoveRx beta-arrestin luminescence, antagonist mode; stronger effect = lower value | max response, negative = inhibition, % | hit rate 2.5% among 360,000; in the data active means max response below about -50%; inconclusive means no clear call, values can overlap the other calls; further: on the % scale 0 is the no-effect control and ±100 the full control effect
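Cells plated overnight at 1500 cells/well, then exposed to library compounds with dopamine controls for 90 minutes at 37 degrees C. DiscoveRx reagent added for 30–60 minutes at room temperature; luminescence read, quantitative HTS format.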
D1 agonist: Allosteric Agonists of the Human D1 Dopamine Receptor: qHTS. HEK293 T-REx D1 cells, calcium flux, agonist mode. D(1A) dopamine receptor (Homo sapiens), P21728. activation, % at 2 µM. hit rate 1% among 360,000; in the data active means activation above about 30%; further: 0% is about no effect
Target sequence (P21728 whole entry, looked up): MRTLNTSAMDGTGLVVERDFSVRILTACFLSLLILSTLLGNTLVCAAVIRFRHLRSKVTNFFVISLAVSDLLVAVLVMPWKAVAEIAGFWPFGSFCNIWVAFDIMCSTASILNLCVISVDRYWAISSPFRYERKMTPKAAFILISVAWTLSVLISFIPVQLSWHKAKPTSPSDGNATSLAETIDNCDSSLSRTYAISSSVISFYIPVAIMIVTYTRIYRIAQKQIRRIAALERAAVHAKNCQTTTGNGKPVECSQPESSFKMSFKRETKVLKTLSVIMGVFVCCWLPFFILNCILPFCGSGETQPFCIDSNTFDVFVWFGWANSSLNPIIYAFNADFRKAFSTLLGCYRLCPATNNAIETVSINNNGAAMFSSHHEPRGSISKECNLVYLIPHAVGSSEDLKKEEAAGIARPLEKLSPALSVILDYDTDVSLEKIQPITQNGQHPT
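Inducible HEK293 T-REx D1 cells, force-coupled to calcium signalling, were plated at 4000 cells/well with tetracycline and held overnight at 30 C. After no-wash calcium dye loading, compound-evoked calcium rise over 180 s flagged agonists.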
D1 antag: Antagonist of Human D 1 Dopamine Receptor: qHTS; D(1A) dopamine receptor (Homo sapiens), P21728; HEK293 TREx D1 cells, calcium flux, dopamine EC80; stronger effect = lower value; activity change, negative = inhibition, % at 10 µM; hit rate 3.2% among 360,000; in the data active means activity change below about -30%; further: on the % scale 0 is the no-effect control and ±100 the full control effect
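After overnight tetracycline induction at 30 C, force-coupled D1 HEK293 cells took up a no-wash calcium dye at room temperature. Compounds were added and monitored 180 s, and the response to EC80 dopamine was then recorded.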
D1 PAM: Potentiators of Human D1 Dopamine Receptor: qHTS; D(1A) dopamine receptor (Homo sapiens), P21728; HEK293 TREx D1 cells, calcium flux, dopamine EC20 potentiation; potentiation, % at 10 µM; hit rate 0.036% among 360,000; AID 504651, 2011; in the data active means potentiation above about 30%; further: 0% is about no effect
* marks the source's active call; other numbers are inactive results; u = inconclusive; x = not tested or not shown; ! = not active in a repeat.

SMILES	DRD3 agonist	D3 antag	D1 agonist	D1 antag	D1 PAM
O=C(CNC(=O)c1ccccc1Cl)OC(C(=O)Nc1cc(C(F)(F)F)ccc1Cl)c1ccccc1 (centres undefined)	x	x	5.2	-4.9	-2.5
Cc1nn(C(C)C(=O)NC2CCCCC2)c(=O)c2c1sc1ccccc12 (centres undefined)	-1.9	x	9.2	-34.1*	-3.6
Cn1cccc1/C=C1\CC(C(C)(C)C)C/C(=C\c2cccn2C)C1=O (centres undefined)	2.1	35.4	122.8*	-7.7	2.2
Oc1ccccc1C1Nc2cccc3cccc(c23)N1	2.0	-6.9	1.6	-22.4	-4.4
CC(=O)c1c(C)[nH]c(C(=O)COC(=O)c2ccc(Cl)nc2)c1C	10.9	28.6	12.3	-41.2*	-6.3
Cc1c(OC(C)C(=O)NC2CC(C)(C)NC(C)(C)C2)ccc2c3c(c(=O)oc12)CCC3 (centres undefined)	1.4	-3.7	2.2	-48.9*	-5.2
O=S(=O)(c1ccc2c(c1)OCCO2)N1CCN(c2ncnc3sccc23)CC1	28.3	25.3	12.6	-31.7*	-3.9
O=S(=O)(c1ccc2c(c1)OCCO2)N1CCN(S(=O)(=O)c2ccc3nc(Cl)c(Cl)nc3c2)CC1	x	x	3.7	-20.0	5.2
Cc1nc([N+](=O)[O-])c(Br)n1CC(=O)c1cccc([N+](=O)[O-])c1	5.8	-50.6*	5.8	-13.7	-1.9
COc1cc(/C=C/C(=O)O)cc(S(=O)(=O)N2CCc3ccccc3C2)c1OC	4.3	7.8	3.8	7.0	-2.4
COc1ccc(-c2cc(-c3ccccc3)no2)cc1	34.6*	19.7	2.1	-17.3	4.1
CN(C(=O)CCN1C(=O)/C(=C/c2ccc(F)cc2)SC1=S)C1CCS(=O)(=O)C1 (centres undefined)	6.1	29.8	x	x	x
CN(C)CCC(Oc1ccccc1OCc1ccccc1)c1ccccc1 (centres undefined)	-15.6	u	x	x	x
CCN1CCN(C(=O)c2ccc(Sc3ccccc3Cl)c([N+](=O)[O-])c2)CC1	-7.7	u	11.9	-15.3	-2.6
O=C(/C=C/c1ccc2c(c1)OCO2)NCCSCc1ccc(Cl)cc1	-6.7	5.9	10.6	-26.0	-8.7
O=C(c1ccc(-c2ccccc2)cc1)c1ccc([N+](=O)[O-])cc1	x	x	9.5	7.2	21.1
O=C(NC(c1ccccc1)c1ccc2ccccc2n1)C1CCN(Cc2ccc(Oc3ccccc3)cc2)CC1 (centres undefined)	-15.9	u	x	x	x
CSc1nnc(N2C(=O)C(O)=C(C(=O)c3ccco3)C2c2ccccc2F)s1 (centres undefined)	-4.0	1.6	98.4*	-1.3	1.9
C/C(=N\Nc1nc(C)cc(-c2ccccc2)n1)c1ccc(F)cc1	0.9	-4.7	2.0	3.4	-1.3
COc1ccc(CNC(=O)CN(c2ccccc2OC)S(=O)(=O)c2ccc(C)cc2)cc1	-3.6	x	43.7*	-32.1*	0.4
O=C(O)CN(CC(=O)O)CC(=O)O	-46.2	-73.0*	x	x	x
Cc1ccc(NC(=O)c2cc(S(=O)(=O)N3CCOCC3)ccc2Cl)cc1S(=O)(=O)N1CCOCC1	2.1	3.4	x	x	x
COc1ccc(/C(C)=N/Nc2nc(C)cc(-c3ccccc3)n2)cc1	48.2*	9.3	x	x	x
COc1ccc(OCCOC(=O)c2ccc(F)c(S(=O)(=O)N3CCOCC3)c2)cc1	0.5	-1.2	14.1	-63.6*	-6.7
C(=C\c1ccccc1)/CN1CCN(C(CCc2ccccc2)c2nnnn2C2CCCC2)CC1 (centres undefined)	-16.9	-115.6*	x	x	x
SMILES	DRD3 agonist	D3 antag	D1 agonist	D1 antag	D1 PAM
CNC(=S)N1N=C(c2ccc(C)cc2)CC1c1ccc(OC)cc1 (centres undefined)	-8.3	0.3	-0.9	-40.3*	-1.3
Cc1ccc(Cl)cc1N1CCN(CCNC(=O)Nc2ccccc2Cl)CC1	-24.8	x	2.2	-12.8	-3.0
CCC(C)NC(=O)Cn1cnc2sc(C)c(S(=O)(=O)N3CCN(c4ncccn4)CC3)c2c1=O (centres undefined)	4.0	0.0	2.8	10.1	-2.1
Clc1ccccc1CNCc1ccc2c(c1)OCO2	3.0	-10.5	x	x	x
CCN(CC)C(=O)C1c2ccccc2Oc2ccccc21	3.6	u	32.0*	-0.6	3.0
Cc1cccc(CNC(=O)c2sc(=O)n(Cc3c(C)cccc3C)c2C)c1	-9.8	-89.6*	x	x	x
CN(Cc1ccco1)C(=O)c1ccc(S(=O)(=O)N2CCCCCC2)cc1	-14.5	-17.6	-0.4	-17.8	-2.4
COc1cccc(OCc2cc(C(=O)NCc3cnc4ccccn34)no2)c1	1.3	23.5	19.2	6.5	-1.4
Cn1c(N)c(C(=O)COC(=O)c2cc(C3CC3)nc3ccccc23)c(=O)n(Cc2ccccc2)c1=O	35.8*	3.2	3.5	-5.3	-7.0
COCCNC(=O)C1(C)CCN(C(=O)c2sc(-c3ccccc3)nc2C)C1 (centres undefined)	10.4	-9.3	x	x	x
Cc1ccc(S(=O)(=O)N2CCN(c3ncnc4sccc34)CC2)cc1C	2.3	28.6	8.5	-15.1	-6.1
O=C(NC(c1ccc(Cl)cc1)c1cc(Cl)c2cccnc2c1O)c1cccnc1 (centres undefined)	2.4	-100.2*	12.9	6.5	-6.2
Cc1cc(=O)oc2cc(OCC(O)CN3CCc4ccccc4C3)ccc12 (centres undefined)	-22.1	-55.0*	0.5	23.8	-6.5
O=C(Nc1ccc(OC(F)F)cc1)c1cc(S(=O)(=O)N2CCOCC2)ccc1N1CCCC1	-1.9	-12.0	x	x	x
CC(C1CC2CCC1C2)n1c(COc2ccccc2F)nnc1SCC(N)=O (centres undefined)	-3.5	-0.3	89.1*	6.6	27.1
Cc1c(OC(C)C(=O)NCCCN2CCCC2=O)ccc2c3c(c(=O)oc12)CCCC3 (centres undefined)	-14.8	12.1	33.1*	3.9	-1.8
Cc1ccc(Cn2cc(C(=O)c3ccc(F)cc3)c(=O)c3cc4c(cc32)OCO4)cc1	3.0	x	6.8	3.9	-3.4
O=c1cc(CN2CCN(C/C=C/c3ccccc3)CC2)c2cc(O)ccc2o1	-11.4	-62.5*	11.3	-32.5*	3.0

High-throughput results (PubChem)
